Pf growth 96h: P. falciparum growth inhibition at 96 hours. hit rate 6.9% among 320,000. P. falciparum luciferase reporter growth, 96 h. Potency, µM (series often up to 28.7 µM), usual class: inhibitors
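Two-generation exposure (96 h) targets delayed-death phenotype. Reporter parasites carrying integrated firefly luciferase, in red cells at 2% hematocrit and 0.05% parasitemia final, kept at 37 C, 5% CO2; luminescence loss indicates inhibition.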
NS1 inh: inhibitors of influenza NS1 protein function. AID 2326. hit rate 0.4% among 270,000. Potency, µM (highest dose often 46.1 µM); calls by dose curve; also: actives are rising curves; nearly all actives have a fitted effect of over 50% in size
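In this qHTS, NS1 from influenza A is expressed in budding yeast, where it slows growth. Cells are switched from glucose to 2% galactose medium (pH 6.0, -URA), treated with compound, and growth recovery is read at OD600.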
Pf growth 48h: P. falciparum growth inhibition at 48 hours (one generation); P. falciparum luciferase growth in erythrocytes, 48 h; Potency, µM (titrated, usually from 28.7 µM), most hits filed as inhibitors; hit rate 5.9% among 310,000; AID 504832
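Compounds are pin-transferred into medium, infected erythrocytes (2% hematocrit, 0.1% parasitemia final) are added, and plates sit one parasite generation at 37 C in 5% CO2. Detection reagent is then added and luminescence measured.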
HCV inh: blocks hepatitis C virus. Huh7.5.1 HCVcc-Cre infection, luciferase reporter, 44 h. Potency, µM (highest dose often 41.8 µM), most hits filed as inhibitors. hit rate 3.4% among 340,000. AID 651820
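Infectious HCV cell culture screen: compound-treated cells (1,000/well, pre-plated 4 h) are infected with HCVcc-Cre at roughly 0.5 moi and grown 44 h. Infection is quantified by luciferase signal after 15 min substrate incubation at room temperature.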
VACV mCherry inh: vaccinia inhibition (mCherry reporter); Vaccinia virus mCherry reporter infection, fluorescence; Potency, µM (top dose mostly 36.5 µM), most hits filed as inhibitors; hit rate 0.63% among 310,000; AID 720579; calls by dose curve; tested in A549 cells; also: nearly all actives have a fitted effect of over 35% in size
VACV Venus inh: inhibitors of vaccinia virus (Venus reporter); Vaccinia virus Venus reporter expression, fluorescence; Potency, µM (doses to about 36.5 µM), hits mostly inhibitors; hit rate 0.46% among 330,000; AID 720580; calls by dose curve; tested in A549 cells; also: nearly all actives have a fitted effect of over 30% in size
Numbers stand for hits; n = inactive; u = inconclusive; x = no result given; [ ] = remark or other dose. Rows were chosen to be rich in hits. Some 11% of all compounds tested hit in one or more screens of this group. Unless noted, calls follow the shape of the dose curve; as a rule, active = well fitted inhibition curve with a large enough effect; inconclusive = small, poorly fitted or top-dose-only effect, or another doubt; inactive = no such curve, though single readings can be large or run the other way.

SMILES	Pf growth 96h	NS1 inh	Pf growth 48h	HCV inh	VACV mCherry inh	VACV Venus inh
NCCCC[C@H]1CNC(=O)C(=O)N1CCC12CC3CC(CC(C3)C1)C2	7.38µM	n	11.7µM	n	n	n
CC(C)OC(=O)Cn1c(=O)oc2ccccc21	2.33µM	n	x	n	n	n
Cn1cc(CN2CCN(CC(C)(C)C)C(CCO)C2)c2ccccc21 (stereo not given)	1.5µM	n	n	n	n	n
Cc1cc(SCC(=O)NCc2ccccc2)nc(=O)[nH]1	x	x	x	x	n	n
COc1cc(C)c(NC(=O)COc2cccc3c2OC(C)(C)C3)cc1OC	u	x	n	10µM	x	x
CC1CC2C(C(O)CC3(C)C2CCC3(O)C(=O)CO)C2(C)C=CC(=O)C=C12 (stereo not given)	x	x	x	n	n	n
O=C(Cn1cnc2c(nnn2-c2ccccc2)c1=O)N1CCCc2ccccc21	u	n	n	n	n	n
O=C(NCCN1CCCC1)C1CC(=O)N(C2CCCCC2)C1 (stereo not given)	13µM	u	n	n	n[1.46 µM]	n
COc1cc(N=Nc2c(O)c3ccccc3[nH]c2=O)c(OC)cc1N=Nc1ccccc1	2.3µM	n	3.3µM	n	n	n
N#Cc1ccc(/C=N/NC(=O)CCc2ccc(S(=O)(=O)N3CCOCC3)cc2)cc1	6.57µM	n	u	n	n	n
O=[N+]([O-])c1ccc(NC(=S)N2CCN(c3ccc(F)cc3)CC2)cc1	n	n	n	n	n	n
COc1ccccc1N1CCN(C(=O)c2ccc(CS(=O)(=O)c3ccccc3OC)o2)CC1	9.3µM	n	u	n	x	x
O=C(CSc1nncs1)NCCNC(=O)CSc1nncs1	n	x	n	n	n	n
O=C(Nc1ccc2snnc2c1)Nc1cccc2ccccc12	x	n	u	10µM	u	u
C[C@H]1COc2cccc(N3CCN(C)CC3)c2S(=O)(=O)N1	x	x	x	x	n	n
c1ccc(C2(NC3=NCCO3)CCCCC2)cc1	x	x	x	x	u	4µM
CCOC(=O)C1CCN(C(c2cc3ccc(C)cc3[nH]c2=O)c2nnnn2C2CCCCC2)CC1 (stereo not given)	x	n	1µM	n	x	x
Fc1ccc(CSc2ncnc3sc4c(c23)CCCC4)cc1	n	n	u	11.2µM	x	x
O=C(Nc1ccc(NS(=O)(=O)c2ccccc2)cc1)c1ccc(Cl)cc1	n	n	n	n	n	n
Cc1cnn(-c2nc(-c3cccs3)cc(C(F)(F)F)n2)c1	u	n	n	10µM	x	x
O=C(Nc1nnc([C@H]2C[C@H](O)[C@@H](CO)O2)s1)Nc1ccc(F)cc1F	x	x	x	x	n	n
C#CCN(C[C@@H]1[C@@H](OC(=O)NC2CC2)[C@@H](OC(=O)NC2CC2)Cn2c(=O)n(CCCCCC)c(=O)n21)S(=O)(=O)c1ccc(C)cc1	x	x	x	x	n	u
C=CCN(CC=C)C(=O)c1ccc2nc(Cc3ccc(OC)c(OC)c3)oc2c1	u	n	u	11µM	n	n
O=C(Nc1cccc(F)c1)Nc1cnccn1	u	n	n	n	x	x
CCc1cc2cc(C)c(C)cc2nc1SCC(=O)NNC(=O)c1ccco1	u	n	n	n	u	n
SMILES	Pf growth 96h	NS1 inh	Pf growth 48h	HCV inh	VACV mCherry inh	VACV Venus inh
Cc1[nH]c(N=Nc2ccccc2)nc1N=Nc1ccccc1	9.28µM	n	3.7µM	12.6µM	u	n
Cc1nn(Cc2ccccc2Cl)c(C)c1NC(=O)c1cc(C(C)C)on1	x	x	x	x	n	n
COc1ccc(NS(=O)(=O)c2cc(NC(=O)c3cc(F)c(F)c(F)c3F)ccc2N2CCCC2)cc1	u	n	n	u	x	x
CC(=O)Oc1ccc2c(c1C(C)C)CCC1C(C)(C)CCC[C@@]21C (stereo not given in full)	x	x	x	x	n	n
Cc1cc(C(=O)N2CCN(C/C=C/c3ccccc3)CC2)no1	x	n	n	n	x	x
CCC(=N\NC(=O)COc1ccccc1OC)/C(CC)=N/NC(=O)COc1ccccc1OC	u	x	9.28µM	u	x	x
COc1cccc(C2(c3cccc(OC)c3)CC2C(=O)Nc2ccc(F)cc2)c1 (stereo not given)	u	n	u	n	n	n
CCOc1ccccc1NS(=O)(=O)c1ccc2c(c1)NC(=O)CCS2	u	n	n	n	n	n
COc1cccc(N2CCN(CC(=O)Nc3nc(C)c(C(=O)N(C)C)s3)CC2)c1	u	n	n	n	n	n
COc1cc(OC)c2c(C)c(CC(=O)NCCc3ccccc3OC)c(=O)oc2c1	x	x	x	x	n	n
CCc1nn(CCCC(=O)NCc2cc(Br)ccc2OC)c(=O)c2cc3occc3n12	n	n	u	10µM	n	n
C=C(C)COc1ccc2c(C)c(C)c(=O)oc2c1OCC(=C)C	n	n	12µM	n	x	n
COc1cc(C(=S)N2CCCC2)ccc1OCc1ccc(C)cc1	u	n	u	u	x	x
COc1ccccc1Nc1ncnc2scc(-c3ccc(F)cc3)c12	x	x	x	x	n	n
Cc1ccc(C(=O)N2CC(=O)Nc3ccc(F)cc3C2c2ccccc2)cc1[N+](=O)[O-] (stereo not given)	u	n	9.3µM	n	u	u
CC(C)NC(=O)c1cnn2c1NC(c1cccs1)CC2C(F)(F)F (stereo not given)	n	n	n	2.8µM	n	n
COc1ccc(-c2cn(-c3ccc(Br)cc3)c3[n+]2CCS3)cc1	u	n	1µM	n	n	n
C=CCNC(=S)N/N=C/c1ccc(N(CC)Cc2ccccc2)cc1	n	u	6.6µM	u	u	u
CCOC(=O)C(C)N1C(=O)S/C(=C/c2ccc3c(c2)n(C)c(=O)n3C)C1=O (stereo not given)	n	n	u	n	n	n
CCOC(=O)N1CCN(C(=O)CCc2ccccc2)CC1	n	n	n	n	x	x
Cn1cnc2c1c(=O)[nH]c(=O)n2Cc1ccccc1	u	n	n	n	x	x
NC(=O)CC(NC(=O)c1cccc(Br)c1)c1ccc(NCCN2CCOCC2)c([N+](=O)[O-])c1 (stereo not given)	n	n	n	x	x	x
COc1ccc(N(CC(=O)Nc2ccc(C)c(F)c2)S(=O)(=O)c2c(C)noc2C)cc1	u	n	13.1µM	n	x	x
CN1CCN(/C(=N\O)c2nonc2N)CC1	14.7µM	u	n	n	x	x
COc1ccccc1NS(=O)(=O)c1cc(NC(=O)c2cc(=O)[nH]c3ccccc23)ccc1N1CCOCC1	u	n	10µM	25µM	x	x
O=C(c1ccc(F)cc1)C1CCN(Cc2ccccc2F)CC1	x	x	x	x	n	n
CC(C)C[C@@H]1NC(=O)[C@H](Cc2ccccc2)N(C)C(=O)[C@H](C)NC(=O)c2ccccc2NC(=O)[C@H](Cc2ccc(O)cc2)N(C)C1=O	u	n	3.7µM	8.9µM	u	n

High-throughput results from PubChem BioAssay.
